D2 PAM-1 = positive allosteric modulators of human D2 dopamine receptor | hit rate 0.34% among 340,000 | AID 485347 | potentiation, % at 10 µM | HEK293 T-REx D2, calcium flux, EC20 dopamine potentiation;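 active = potentiation over 3 SD above the plate norm, cut at about 30% in these data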
Target sequence (P14416 whole entry, looked up): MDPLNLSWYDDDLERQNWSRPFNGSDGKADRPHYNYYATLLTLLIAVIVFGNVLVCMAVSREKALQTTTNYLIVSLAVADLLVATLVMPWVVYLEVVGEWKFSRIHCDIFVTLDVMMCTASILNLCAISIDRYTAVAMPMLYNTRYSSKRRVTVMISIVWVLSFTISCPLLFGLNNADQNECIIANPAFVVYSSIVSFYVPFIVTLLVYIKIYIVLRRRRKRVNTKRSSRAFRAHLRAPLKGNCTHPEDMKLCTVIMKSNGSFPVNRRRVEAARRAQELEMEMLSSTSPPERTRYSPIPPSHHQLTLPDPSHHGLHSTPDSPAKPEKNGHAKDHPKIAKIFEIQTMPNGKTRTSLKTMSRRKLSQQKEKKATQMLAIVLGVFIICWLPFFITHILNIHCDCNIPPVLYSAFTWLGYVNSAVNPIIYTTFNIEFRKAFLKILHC
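Cells plated with tetracycline inducer and held overnight at 30 C; calcium dye loaded 30–90 min at room temperature; baseline taken, compound added and read 180 s; EC20 dopamine then added and read 180 s.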
D2 ag-1 = activates the human D2 dopamine receptor; hit rate 0.084% among 360,000; activation, % (concentration not given with the values); P14416; DiscoveRx PathHunter D2 beta-arrestin, luminescence, 90 min; 100% = 57 uM dopamine signal; in the data active = activation above about 40%; inconclusive = between about 15% and that limit
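Agonist mode: compounds alone added to overnight-plated D2 PathHunter cells for 90 min at 37 C, with 57 uM final dopamine (EC100) defining full response. Beta-arrestin recruitment detected by chemiluminescent reagent, read after 1 h at ambient temperature.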
D2 PAM-2 = human D2 receptor positive allosteric modulation. P14416. DiscoveRx D2 beta-arrestin cells, luminescence, 90 min; 100% = 57 uM dopamine signal. potentiation, % (test concentration not listed). hit rate 0.23% among 360,000. AID 624464; in the data active = potentiation above about 50%; inconclusive = mostly about 30% to 49%
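PathHunter beta-arrestin assay in DiscoveRx D2 cells. Compounds were added with an EC20 of dopamine (50 nM final) for 90 min at 37 deg C. Luminescence was read 1 h after detection reagent, with 57 uM dopamine as the EC100 control.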
D2 ag-2 = activates the human D2 dopamine receptor. activation, % at 2 µM. hit rate 0.53% among 340,000. HEK293 T-REx D2 cells, calcium flux agonist mode. AID 485358;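 active = activation over 3 SD above normal in the single-dose calcium agonist read, cut at about 30% in these data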
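Tetracycline-induced HEK293 T-REx cells with force-coupled D2 receptor, plated overnight at 30 C, loaded with no-wash calcium dye. After a 10 s baseline, compound was pin-added and calcium flux read kinetically for 180 s; calcium rises flagged agonists.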
LDHA inh = LDHA (human) enzyme inhibition. activity change, % (values are at about 110 or 230 µM). purified LDHA, NADH/diaphorase-resazurin fluorescence; active compounds read low. AID 1347041. P00338. hit rate 0.15% among 480,000; in the data active = activity change below about -30%; inconclusive = mostly about -25% to -30%
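Human LDH5 (2 nM) was incubated with 0.06 mM NADH and 0.2 mM pyruvate for 5 min at room temperature in Tris pH 7.4. Remaining NADH was coupled through diaphorase/resazurin, and resorufin fluorescence was read at 0 and 20 min.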
D2 antag = antagonizes the human D2 dopamine receptor; P14416; HEK293 TREx D2 cells, calcium flux, dopamine EC80; inhibition, % at 10 µM; hit rate 2% among 340,000; AID 485344; in the data active = inhibition above about 30%; inactive = below that, where a call was filed
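Inhibition of EC80 dopamine-driven calcium flux, recorded kinetically, defines activity here; cells are a tetracycline-induced HEK293 T-REx line expressing force-coupled D2.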
A number is an active result; - = inactive; ? = inconclusive; . = not tested or not shown. The list is not random: actives were taken first. Their share in the collection is about 2.1%.

SMILES | D2 PAM-1 | D2 ag-1 | D2 PAM-2 | D2 ag-2 | LDHA inh | D2 antag
Cc1ccc2c(c1)C1CN(C)CCC1N2Sc1ccccc1[N+](=O)[O-] (stereo not drawn) | - | - | - | - | - | 43
CC(=O)c1ccc(NC(=O)c2cn(-c3ccccc3)nc2-c2ccncc2)cc1 | 35 | - | - | - | - | -
COc1ccccc1C/C(N)=N/OC(=O)c1cccs1 | - | ? | 53.4 | - | - | -
CCCCn1c(S(=O)(=O)O)nc2ccccc21 | - | - | - | - | - | 33
O=C(NCc1ccccc1C(F)(F)F)C1CC(c2cccc(F)c2)=NO1 (stereo not drawn) | - | - | - | - | - | 41.8
COc1ccccc1C(=O)NCCC(=O)NCCOc1ccccc1 | - | - | - | - | - | -
Cc1ccc(S(=O)(=O)Cc2ccc(C(=O)N3CCN(Cc4ccccc4)CC3)o2)cc1 | 51 | . | . | - | . | -
CC(C)c1ccc2oc(-c3ccc(NC(=O)c4ccc([N+](=O)[O-])o4)cc3)nc2c1 | . | . | . | . | - | .
Cc1ccsc1C(=O)C1CCCN(Cc2cc(F)ccc2-n2cccn2)C1 (stereo not drawn) | - | - | - | - | - | 34
C/C=C/Cn1c(N2CCCCC2)nc2c1c(=O)[nH]c(=O)n2C | . | . | . | . | - | .
COc1ccc(C2Nc3ccccc3C(=O)N2c2ccccc2)cc1CN1CCOCC1 (stereo not drawn) | - | - | - | - | - | 30
O=C1ON=C(c2ccccc2)/C1=C/c1ccc(O)c(O)c1 | - | - | - | - | - | -
COC(=O)Cc1cc(=O)n(-c2nc3ccccc3[nH]2)[nH]1 | - | - | - | - | -40 | -
Cc1cc(C)cc(NC(=O)c2csc3c2CCCCC3)c1 | . | . | . | . | - | .
CC(C)(C)c1ccc(C(=O)CSc2n[nH]c(=O)[nH]c2=O)cc1 | - | - | - | - | - | 31
O=C(NCc1ccccc1S(=O)(=O)N1CCOCC1)c1ccc(Cl)cc1O | . | . | . | . | - | .
COc1ccc(-c2cc(C(=O)NC3CCCC3)c3ccccc3n2)cc1OC | . | - | - | . | - | .
CCCS(=O)(=O)c1nc(S(=O)(=O)c2ccc(C)cc2)c(N2CCN(CC)CC2)s1 | - | - | - | - | - | 67
c1ccc(CC2CCN(Cc3ccccn3)CC2)cc1 | - | - | - | - | - | 30
CC(=O)NC(CC(=O)OCc1ccc([N+](=O)[O-])cc1)c1ccccc1 (stereo not drawn) | 37 | - | - | - | - | -
Fc1ccc(-c2cnc(COc3ccc(Cl)cc3)o2)cc1 | . | . | . | . | - | .
CC(=O)Nc1cccc(Oc2ncnc3scc(-c4ccc(C)cc4)c23)c1 | - | - | - | - | - | 34
CCn1cnc2sc(C(=O)N(Cc3ccc(N(C)C)cc3)Cc3ccco3)c(C)c2c1=O | - | - | - | - | - | 32
COC(=O)c1ccccc1OCCCCN1CC(C)OC(C)C1 (stereo not drawn) | - | - | - | - | -31 | -
O=C(O)C1CCCCC1C(=O)Nc1ccccn1 (stereo not drawn) | - | - | - | - | - | 41
SMILES | D2 PAM-1 | D2 ag-1 | D2 PAM-2 | D2 ag-2 | LDHA inh | D2 antag
Cc1ccc2nc(NC(=O)CCc3ncc(-c4ccccc4Cl)o3)sc2c1 | . | . | . | . | - | .
Cc1cc(C(=O)N2CCCC(CO)(Cc3ccc(F)cc3F)C2)nn1C (stereo not drawn) | . | - | - | . | - | .
O=C(Nc1ccccc1-c1nnn(CC(=O)N2CCCc3ccccc32)n1)c1ccco1 | - | - | - | - | - | -
O=C(NC1CCN(Cc2ccc(F)cc2)CC1)c1ccccc1 | - | - | - | - | - | 115
COc1cc(-c2nc(CN3CCN(c4ncccn4)CC3)c(C)o2)ccc1F | - | ? | - | 31 | - | -
CCCNc1c(NC(=O)Nc2ccc(C)c(Cl)c2)c(=O)oc2ccccc12 | . | . | . | . | - | .
O=S(=O)(NN1CCOCC1)c1ccc(Br)cc1 | - | - | - | - | - | -
Cc1ccc(NC(=O)c2cc3ccccc3oc2=N)cc1 | - | - | - | - | - | -
Cc1ccc(-c2nc(CN3CCCC3c3ccsc3)co2)cc1 (stereo not drawn) | . | . | . | . | - | .
COc1cc(/C=C/C(=O)Nc2ccc3nc4n(c(=O)c3c2)CCCC4)cc(OC)c1OC | - | - | - | - | - | -
CCCCN(C)Cc1c(C)[nH]c2ccc(Br)cc2c1=O | . | . | . | . | - | .
O=C1N=c2ccccc2=C1c1sc(=S)n(CC2CCCO2)c1O (stereo not drawn) | - | - | 107.6 | - | - | -
COc1cc(C(=O)NCC(c2cccs2)N(C)C)cc(Cl)c1OC(C)C (stereo not drawn) | - | - | - | - | - | 34
Brc1cccc(/C=N/Nc2ccc3ccccc3c2)c1 | . | . | . | . | - | .
CC(=O)c1ccc(NC(=O)C23CC4CC(CC(C4)C2)C3)cc1 | . | . | . | . | - | .
CSCCC(NC(=O)c1ccccc1)C(=O)NCc1ccc(C(F)(F)F)cc1 (stereo not drawn) | . | . | . | . | - | .
COc1ccc(NC(=O)C/C(C)=N/NC(=O)CCc2ccccc2)c(OC)c1 | - | - | - | - | - | 40
O=[N+]([O-])c1ccc2ncnc(N3CCN(Cc4ccc5c(c4)OCO5)CC3)c2c1 | - | ? | - | 77 | - | 101
CCOC(=O)N1CCN(Cc2nc3cc([N+](=O)[O-])ccc3n2CC)CC1 | - | - | - | - | - | 37
COC(=O)c1cc(NC(=O)CN(c2cccc(OC)c2)S(=O)(=O)c2ccccc2)ccc1Cl | - | - | - | - | - | -
O=C(O)COc1ccccc1-c1nc(-c2ccccc2)c(-c2ccccc2)[nH]1 | - | - | - | - | -43 | -
CCn1c(=O)cc(SCC(=O)NCCCN2CCN(c3ccc(F)cc3)CC2)c2ccccc21 | - | - | - | - | - | 66
Cc1ccc(Nc2nnc(SCC(=O)NC3CCS(=O)(=O)C3)s2)c(C)c1 (stereo not drawn) | - | - | - | - | - | 38.8
O=C(COC(=O)CCNS(=O)(=O)c1ccccc1)Nc1ccc(OC(F)F)cc1 | - | - | - | - | - | 50
CCCCn1c(=O)[nH]c(=O)c2c1nc(COC(=O)C1(c3ccccc3)CCC1)n2CCC | . | . | . | . | - | .
SMILES | D2 PAM-1 | D2 ag-1 | D2 PAM-2 | D2 ag-2 | LDHA inh | D2 antag
COc1ccc(NC(=O)CCN2C(=O)c3ccc([N+](=O)[O-])cc3C2=O)c(OC)c1 | - | ? | 56 | - | - | -
O=c1c2c([N+](=O)[O-])cc([N+](=O)[O-])cc2sn1-c1ccc(Br)cc1 | - | - | 61 | - | - | -
O=C(CN1CCN(c2ccccc2F)CC1)c1c[nH]c2ccc(F)cc12 | - | - | - | - | - | 35
C=CC[C@H]1Cc2c(Br)cc(Br)c(Br)c2[C@H](CC=C)N1 | . | . | . | . | - | .
Cc1cccc(-c2nc3n(CC(=O)N4CCCCCC4)c(C)cc(=O)n3n2)c1 | . | . | . | . | -31 | .
Cc1ccc2c(Cl)c(C(=O)Nc3ccc(S(=O)(=O)Nc4cc(C)nc(C)n4)cc3)sc2c1 | . | . | . | . | - | .
C/C(C/C(C)=C1/SC(=S)NC1=O)=C1\SC(=S)NC1=O | - | - | - | - | -34 | -
